# DT40 TDP1 CPT: DT40-hTDP1 cell growth loss with CPT. chicken DT40 Tdp1-/-;hTDP1 cells + 20 nM CPT, ATP luminescence, 48 h. Potency, µM (titrated, usually from 46.2 µM), inactives show top-dose activity change, negative = growth inhibition, actives largely listed as inhibitors. 420,000 tested, 12% active. AID 686979; also: potency is read from the fitted curve at half-maximal effect; nearly all actives have a fitted effect of over 55% in size
#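 Cell growth measured by CellTiter-Glo luminescence after a minimum 48 h, 37 C compound exposure with 20 nM CPT in Tdp1-knockout DT40 cells stably expressing hTDP1, seeded 400/well; qHTS titration format.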
# DT40 TDP1 no CPT: qHTS for Inhibitors of human tyrosyl-DNA phosphodiesterase 1 (TDP1): qHTS in cells in absence of CPT. DT40 Tdp1-/- hTDP1 cells, no CPT, ATP luminescence, 48 h. Potency, µM (doses to about 46.2 µM), for inactives: at the highest dose activity change, negative = growth inhibition, usual class: inhibitors. 420,000 tested, 15% active; also: potency is read from the fitted curve at half-maximal effect; nearly all actives have a fitted effect of over 55% in size
#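 Camptothecin absent (DMSO only). Human TDP1-complemented DT40 knockout cells, 400 cells/well, 37 °C for minimum 48 hr; ATP measured via CellTiter-Glo, 30 min dark incubation, luminescence.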
# HT1080 IDH1KD tx: kills HT-1080 cells with IDH1 knockdown. HT-1080 IDH1 knockdown viability, ATP luminescence, 48 h. Potency, µM (titrated, usually from 46.1 µM), for inactives: at the highest dose activity, negative = toxicity, usual class: cytotoxic. 360,000 tested, 2% active. AID 686971;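 also: potency is read from the fitted curve at half-maximal effect; 0% = DMSO wells and -100% = cell-free medium wells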
#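 Viability of IDH1-knockdown HT-1080 fibrosarcoma cells was assessed by CellTiter-Glo after 48 h at 37 °C with titrated compound; concentration-effect curves were classified by fit quality and response size.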
# HT1080-NT tox: kills 2HG-producing HT-1080-NT fibrosarcoma cells; HT-1080-NT fibrosarcoma viability, CellTiter-Glo ATP luminescence, 48 h; Potency, µM (titrated, usually from 46.1 µM), for the others: at the top dose activity, negative = less viability, most hits filed as cytotoxic; 360,000 tested, 1.6% active; AID 686970;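 also: NT is the 2HG producing partner of a matched IDH1 knockdown line; potency is read from the fitted curve at half-maximal effect; 0% = DMSO-treated cells and -100% = media-only wells without cells; nearly all actives have a fitted effect of over 55% in size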
#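 HT-1080-NT fibrosarcoma cells (2HG-overproducing), 750 cells/well in RPMI with 5% FBS, dosed after 2 h and incubated 48 h at 37C. CellTiter-Glo luminescence normalized to DMSO and no-cell wells; concentration-response curves fitted and classed.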
# IL-1B inflam inh: inflammasome signaling inhibition, IL-1 beta readout; THP-1 LPS/ATP IL-1B secretion, AlphaLISA, 16 h; hits give low values; activity change, % at 57.5 µM; 360,000 tested, 4.7% active; in the data active = activity change below about -50%; inconclusive = mostly about -30% to -49%
#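 Secreted IL-1B measured by AlphaLISA bead assay after 16 h compound exposure of THP-1 cells; compounds (final up to 57.5 uM) added 1 h before LPS (250 ng/mL) and ATP (1.25 mM) stimulation; lower signal means less secretion.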
# Numbers without * were called inactive; ? = inconclusive; · = no result shown; ! = repeats disagree; [ ] = another dose, or the depositor's remark. Only some compounds are listed: those with a hit (about 19% of all), similar ones and a draw of the others. Unless noted, calls follow the shape of the dose curve; as a rule, active = well fitted curve in the direction sought with a large enough effect; inconclusive = small, poorly fitted or top-dose-only effect, or another doubt; inactive = no such curve, though single readings can be large; an effect the other way counts as inactive or inconclusive. Unless noted, % is scaled to controls: 0 for no effect and ±100 for the full control effect.
SMILES,DT40 TDP1 CPT,DT40 TDP1 no CPT,HT1080 IDH1KD tx,HT1080-NT tox,IL-1B inflam inh
CC1CC(C)CN(S(=O)(=O)c2ccc(C(=O)NNC(=O)c3ccccc3F)cc2)C1 (stereo unspecified),3.2%,-2.1%,7.2%,-3.3%,9.0
CCCC1CCc2c(sc(N)c2C(N)=O)C1 (stereo unspecified),16.4µM*,20.6µM*,20.3%,11.0%,-8.8
Cc1ccc(C(OCC(O)CNC(CO)C(O)c2ccc([N+](=O)[O-])cc2)c2ccccc2)cc1 (stereo unspecified),?,14.6µM*,?,20.6µM*,-84.3*
COc1ccc2c(c1)[C@H]1[C@H](CO2)[C@H](c2ccccc2)[C@]2(C)C(=O)Nc3cc(F)ccc3C(=O)N12,?,18.4µM*,?,?,?
CCOC(=O)C1CCCN(S(=O)(=O)c2ccc(OC)cc2)C1 (stereo unspecified),-22.5%,-15.3%,7.8%,11.1%[9.24 µM],0.0
CCCCCn1cc2c(c1-c1ccccc1Br)c(=O)n(C)c(=O)n2C,11.6µM*,11.6µM*,·,·,·
CS(=O)(=O)c1ncc(Cl)c(C(=O)N(Cc2ccc(Cl)cc2)Cc2ccco2)n1,0.651µM*,1.3µM*,·,·,·
O=C(O)C1C2C=CC(O2)C1C(=O)NCc1ccccc1Br (stereo unspecified),-3.1%,-11.9%,-21.9%,5.4%,12.5
C=CCn1c(=NC(=O)c2cccc(N3C(=O)CCC3=O)c2)sc2cccc(OC)c21,23.1µM*,14.6µM*,-24.6%,-0.3%,-98.6*
COc1ccc(C(=O)N2CCC(N3CCN(c4ccccc4)CC3)CC2)cc1OC,-13.5%,-21.0%,6.3%,21.2%,-12.9
Cc1cc(N)cc(C)c1-c1c(Br)cc(N)cc1Br,13µM*,18.4µM*,?,?,14.2
O=c1c2nncn2c2cccnc2n1CCNc1ncc(C(F)(F)F)cc1Cl,-4.1%,-14.9%,3.0%,-16.3%,-16.1
Cc1cc(NC(=O)C(C)SCC(=O)N(C)CC(=O)Nc2ccccc2C(F)(F)F)no1 (stereo unspecified),10.4%,3.1%,10.1%,16.3%,16.7
O=C(NCc1ccc(Cl)cc1)c1ccc2c(Cl)c3c(nc2c1)CCCC3,16.4µM*,?,·,·,·
Cc1cc(F)ccc1NC(=O)Cn1cc(S(=O)(=O)NC(C)C)c(S(=O)(=O)NC(C)C)c1,-8.4%,-4.0%,·,·,·
O=C(Nc1cccc(S(=O)(=O)N2CCOCC2)c1)[C@@H]1CCCN1S(=O)(=O)c1ccc(Cl)cc1,?,-17.7%,-0.8%,-0.5%,6.8
O=C(c1cc(COc2ccc(F)cc2Cl)on1)N1CC2C[C@@H]3CC1C[C@H](C2)C3,1.3µM*,?,0.0%,1.2%,-15.5
Nc1ccc(C=Cc2ccc(N)cc2)cc1,20.6µM*,18.4µM*,?,-28.0%,-12.5
Cn1nnc2c(N3CCN(Cc4ccccc4)CC3)ncnc21,?,15.8µM*,14.3%,1.6%,·
COCCCNC(=O)C[C@H]1C[C@H](C(=O)N2CCOCC2)[C@@]2(CCC3CCCC3)c3[nH]c4ccc(Cl)cc4c3CCN2C1=O,20.6µM*,?,9.8%,6.2%,-1.9
Cc1cccn2c(=O)c3cc(C(=O)NCc4ccc(F)cc4)c(=N)n(CC4CCCO4)c3nc12 (stereo unspecified),?,23.1µM*,0.1%,-3.5%,4.8
CCN(CCn1cccn1)Cc1c(C(=O)N2C[C@@H](C)O[C@@H](C)C2)nc2ccc(Cl)cn12,1.9%,-20.9%,-0.9%,8.9%,0.0
COc1ccc(-c2cccc(NS(=O)(=O)c3cccc([N+](=O)[O-])c3)c2)nn1,?,25.9µM*,-4.9%,-7.2%,9.8
C/C(=N\NS(=O)(=O)c1ccc(Br)cc1)c1ccncc1,11.6µM*,?,-1.9%,9.3%,-77.6*
O=P(NCc1ccccc1)(OCc1ccccc1)OCc1ccccc1,?,?,24.0%,4.5%,-15.4
SMILES,DT40 TDP1 CPT,DT40 TDP1 no CPT,HT1080 IDH1KD tx,HT1080-NT tox,IL-1B inflam inh
COc1ccccc1NC(=O)Nc1nc(CC(=O)NCc2ccccn2)cs1,?,25.9µM*,-6.6%,-10.9%,14.5
CNc1nc(SC)nc2ccsc12,-10.4%,-3.0%,-0.1%,-0.2%,4.3
CNC(=O)c1cc(Oc2ccc(NC(=O)c3[nH]c(-c4ccccc4)c4c3C(=O)N(C)C4=O)cc2)ccn1,?,?,11.1%,20.3%,37.3
O=C(OCc1cc(=O)n2ccsc2n1)C1(c2ccccc2)CC1,-19.7%,-30.0%,7.7%,10.9%,49.3
N#CC1=C2SCC(O)(c3ccccc3)N2C(=O)CC1c1ccccc1 (stereo unspecified),1.3µM*,1.64µM*,?,1.3µM*,-10.8
CCc1nc2c(OCc3ccc(Cl)cc3Cl)cccn2c1N(C=O)Cc1ccc(OC)cc1,?,23.1µM*,24.2%,12.2%,-67.4*
Cc1ccc(CNC(=O)C2CCCN(S(=O)(=O)c3cccc4nonc34)C2)cc1 (stereo unspecified),?,?,7.5%,-0.9%,0.2
COc1ccc(OC)c(NC(=O)c2c(NCc3ccc(C)o3)sc3c2CCCCC3)c1,6.51µM*,7.31µM*,·,·,·
Cc1cccc(CN2CCN(Cc3cccc(-n4cccn4)c3)CC2CCO)n1 (stereo unspecified),?,?,4.4%,0.9%,9.6
O=C(NCCc1ccccc1)c1ccc2c(c1)S(=O)(=O)c1ccccc1C2=O,?,13µM*,-25.8%,-10.6%,-7.0
COc1ccc(CNC(=O)c2ccc(CS(=O)(=O)c3ccc(Br)cc3)o2)cc1,23.1µM*,23.1µM*!,4.9%,-0.1%,-21.8
Cc1cc(C)nc(NNC2=CC(=[N+]3CCCC3)CCC2)n1,-20.7%,?,-4.6%,-1.2%,-9.6
O=C1NC2(CCC3(CC2)OCCO3)NN1c1ccc(Cl)cc1,-3.1%,?,6.51µM*,?,0.8
Cc1cc[n+](CC(=O)c2ccc(F)cc2)cc1,-1.1%,-9.9%,·,·,·
COCCCNC(=O)c1ccc(NC(=O)N2CCCCc3ccccc32)cc1,-1.2%,-2.8%,·,·,·
CC1(C)OC(=O)C2=C(C[C@@H](C3CC3)O[C@@H]2C2CC2)O1,6.3%,-15.8%,5.3%,19.9%,11.7
NC(=O)c1ccc(-n2nnnc2SCC(=O)Nc2ccccc2)cc1,-1.9%,-16.3%,0.5%,-0.8%,-10.3
COc1ccc(-c2c(C#Cc3ccsc3)c3cc(-c4ccc5c(c4)OCCO5)ccc3n2C)cc1,-23.4%,-7.5%,-1.4%,0.0%,5.9
COC(=O)c1[nH]c2ccc(Cl)cc2c1NC(=O)CN1CCc2cc(OC)c(OC)cc2C1,?,20.6µM*,-23.0%,-25.4%,-10.9
Cc1ccc(NC(=O)C(Nc2ccccc2)c2ccccc2)cc1 (stereo unspecified),0.0%,-1.5%,15.0%,24.8%,-11.0
COc1ccc2nc(N(CCN(C)C)C(=O)c3ccc4c(c3)OCCO4)sc2c1,6.3%,8.3%,2.7%,0.0%,-10.1
COc1cc(OC)cc(C(=O)N[C@@H](CCSC)c2nc3ccccc3[nH]2)c1,?,?,-6.2%,-1.8%,-10.7

# Screens: PubChem, National Center for Advancing Translational Sciences (NCATS)
